Source: PubChem BioAssay (NCI)
Compounds without any hit were thinned out: in the full panel of roughly 83,000, 20% have a hit.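 Method: cells in 96-well plates; compound added at one concentration; 48 h incubation; percent growth measured; values under 10 scored active.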 Values without a mark were called inactive. Active and inactive are the calls of the source.

The compounds below were run on SK-MEL-2 melanoma (assay: NCI-60 one-dose screen, 48 h (100 = growth as untreated, 0 = no growth, -100 = all killed)). Conditions: 10 µM unless noted.

| SMILES | growth |
| --- | --- |
| C=C(C)[C@@H]1CC[C@]2(C(=O)NCCNCCN)CC[C@]3(C)[C@H](CC[C@@H]4[C@@]5(C)C/C(=C/c6ccncc6)C(=O)C(C)(C)[C@@H]5CC[C@]43C)[C@@H]12 | 108% |
| O=C(COc1ccc(-c2nc3ccccc3[nH]2)cc1)N=Nc1c(O)[nH]c2ccc(Cl)cc12 | 107% |
| C/C(=N/O)c1ccc(F)cc1 | 7.9% (active) |
| COc1ccc(C2=Nc3c/c(=C\c4c(O)[nH]c5ccc(Cl)cc45)ccc3=N2)cc1 | 20.1% |
| CCn1cc(C(=O)N/N=C/c2cccs2)c(=O)c2cc(F)c(N3CCNC(C)C3)c(F)c21 (stereo unspecified) | 103% |
| CCCCCCNC(=O)Oc1ccc(/C(=C(/C)Cc2ccc(OC)cc2)c2ccc(OCCCN(C)C)cc2)cc1 | 26.9% |
| O=C1/C(=C/c2ccc(-c3ccc(Br)cc3)o2)SC(=S)N1CCc1ccc(O)cc1 | 2.89% (active) |
| CCOC(=O)CSc1ncnc2c1c(-c1ccccc1)c(-c1ccccc1)n2-c1ccc(C)cc1 | 82.4% |
| CCNc1cc(-c2cccc(OC(F)(F)F)c2)nc2ccc(N3CCCC3)cc12 | 6.05% (active) |
| CCCCNC(=O)Oc1ccc(/C(=C(/CC)Cc2ccccc2)c2ccc(OCCN3CCCCCC3)cc2)cc1 | 84.9% |
| COc1ccc(-c2nc3c(c(-c4ccccc4)nn3-c3ccccc3)c(-c3ccc(N4CCOCC4)cc3)c2C#N)cc1 | 106% |
| COc1cc(-c2csc(NC(=O)c3cc(-n4cnc(C)c4)cc(C(F)(F)F)c3)n2)cc(OC)c1OC | 67.6% |
| COc1cc(CNS(=O)(=O)c2ccc(C)cc2)ccc1OCc1cn(-c2ccc(Br)cc2)nn1 | 104% |
| Nc1ncnc2c1N=C(c1ccc3c(c1)OCO3)CC(c1ccc([N+](=O)[O-])cc1)N2 (stereo unspecified) | 60.8% |
| COc1ccc(-c2nc3c(c(-c4ccccc4)nn3-c3ccccc3)c(-c3ccc(N4CCN(C)CC4)cc3)c2C#N)cc1 | 106% |
| CCOP(=O)(OCC)c1nc(-c2ccccc2)oc1NCc1cccnc1 | 111% |
| CCOC(=O)c1cn2ncnc(Oc3ccc(NC(=O)NC4CCCCC4)c(Cl)c3)c2c1C | 103% |
| COC(=O)c1cc(-c2ccccc2)[nH]c1N/N=C/c1c(Cl)cccc1Cl | -4.44% (active) |
| CC(C)(C)c1cc(-c2nc3ccc(N4CCN(S(C)(=O)=O)CC4)cc3[nH]2)cc(C(C)(C)C)c1O | 94% |
| CCCCN1C(=O)/C(=c2\sc3n(c2=O)C2C(NN=3)N(CC)C(=O)N2CC)c2ccccc21 (stereo unspecified) | 21.9% |
| Cc1ccc(-n2c(=S)[nH]c3sc4c(c3c2=O)CCC(=O)C4)cc1 | 39.6% |
